Experiment [1] can be described thus: NCI Yeast Anticancer Drug Screen. Data for the rad50 strain (AID 155).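 Further: 0% = growth of vehicle-only cultures of the same strain.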 To be noted: S. cerevisiae rad50 strain growth inhibition; at 50.0 µM; active compounds read high. Put shortly:
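DNA repair mutant yeast, compound exposure, growth read-out; inhibition is taken relative to vehicle.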

Experiment [2] is described as follows: NCI Yeast Anticancer Drug Screen. Data for the mec2-1 strain (AID 157). The following applies: S. cerevisiae mec2-1 strain, at 50.0 µM, active compounds read high. The method, boiled down: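 Readout is yeast growth inhibition, normalised to vehicle-treated controls, in the mec2-1 strain exposed to compound.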
Experiment [3] can be described thus: NCI Yeast Anticancer Drug Screen. Data for the sgs1 mgt1 strain (AID 161).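 Further: 0% = growth of cultures given vehicle only.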 The following applies: S. cerevisiae sgs1 mgt1 strain, at 50.0 µM, active compounds read high. The method, boiled down:
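This yeast growth screen uses a strain with defined DNA-repair lesions; compound-treated growth is compared with vehicle-treated growth.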

A short description of experiment [4]: NCI Yeast Anticancer Drug Screen. Data for the cln2 rad14 strain (AID 165).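 Further: 0% = growth equal to vehicle treated cultures.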 To be noted: S. cerevisiae cln2 rad14 strain, at 50.0 µM, active compounds read high. The method, boiled down: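 Relative to vehicle controls, growth inhibition of compound-treated cln2 rad14 yeast was recorded.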
A short description of experiment [5]: NCI Yeast Anticancer Drug Screen. Data for the bub3 strain (AID 167). To be noted: S. cerevisiae bub3 mutant strain, at 50.0 µM, active compounds read high. Put shortly: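 In this screen, a yeast mutant lacking normal mitotic checkpoint function is challenged with compound. Relative growth versus vehicle gives the inhibition value.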
A short description of experiment [6]: NCI Yeast Anticancer Drug Screen. Data for the mlh1 rad18 strain (AID 175). To be noted: S. cerevisiae mlh1 rad18 strain growth inhibition; at 50.0 µM; active compounds read high. Put shortly:
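Test agents were incubated with a yeast strain of defined genotype (DNA damage repair defect). Inhibition of growth was derived by comparison with vehicle-exposed cultures.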

This is part of a sample that, as a whole, favours compounds with a hit. Of some 79,000 tested, about 15% had one in any assay. Values without a mark were called inactive. Activity calls are given as the source filed them. No stated cut-off is given here; in the data, active means growth inhibition above about 70%; inactive means the rest.

Turning to `O=C(O)CP(=S)(S)c1ccccc1` (centres undefined), the growth inhibition in experiment [1] was -28.5%; in experiment [2], -32.9%; in experiment [3], -26.4%; in experiment [4] it was 2.4%; in experiment [5], -27.8%.

As for `[C-]#[O+].[C-]#[O+].[C-]#[O+].[CH3][Sn]([c]1ccccc1)[c]1ccccc1.[W].[c-]1[c-][c-][cH-][c-]1`, the growth inhibition in experiment [1] is 98.2% (active); in experiment [2] it was 99.3% (active); in experiment [3] it was 98.5% (active); in experiment [4] it was 97.5% (active); in experiment [5] it was 99.3% (active).

Regarding `Cc1ccc(C(=O)Nc2ccc(CP(=O)(O)O)cc2)cc1NC(=O)Nc1cc(C(=O)Nc2ccc(CP(=O)(O)O)cc2)ccc1C`, the growth inhibition is 3.55% in experiment [1]; -10.6% in experiment [2]; -30.1% in experiment [3]; 11.9% in experiment [4]; -29.1% in experiment [5].

Regarding `CCCCOP(=O)(OCCCC)Oc1ccc2ccccc2c1`, the growth inhibition in experiment [1] is 93.1% (active); in experiment [2], 93.2% (active); in experiment [3], 95.4% (active); in experiment [4] it was 92.8% (active); in experiment [5], 95.1% (active).

For `C[C@]12CCC(=O)C=C1CC[C@@H]1[C@@H]2CC[C@]2(C)C(=O)[C@H](n3ccnc3)C[C@@H]12`, the growth inhibition was -1.35% in experiment [1]; 2.45% in experiment [2]; 0.9% in experiment [3]; 3.2% in experiment [4]; -1.2% in experiment [5].

Regarding `CCOP(=O)(O)OCC`, the growth inhibition in experiment [1] is -16.6%; in experiment [2] it was -20.4%; in experiment [3], -20.1%; in experiment [4], -0.25%; in experiment [5] it was 0.95%.

Take `CCCCCCCCCCNP(=O)(Oc1ccccc1)Oc1ccccc1`: the growth inhibition in experiment [1] was -21.8%; in experiment [2], 4.05%; in experiment [3], -16.4%; in experiment [4], -24.5%; in experiment [5] it was -4.75%.

As to `C[C@H](O)CCC(=O)c1ccoc1`, the growth inhibition in experiment [1] is -5.65%; in experiment [2] it was -2.6%; in experiment [3] it was -22.1%; in experiment [4], 6.2%; in experiment [5], -22.1%.

Regarding `O=c1oc2cc(O)ccc2c(O)c1C(c1ccc2ccccc2c1)c1c(O)c2ccc(O)cc2oc1=O`, the growth inhibition in experiment [1] is 8.65%; in experiment [2] it was 31.2%; in experiment [3] it was 36.7%; in experiment [4] it was 35.8%; in experiment [5], 17.2%.

For the compound `C=Cn1nnnc1N`, the growth inhibition in experiment [1] was -3%; in experiment [2] it was 2.05%; in experiment [3], -10.3%; in experiment [4] it was 8.6%; in experiment [5], 14.3%.

Turning to `O=[N+]([O-])c1ccc(/C=C/c2ccc(S(=O)(=O)F)cc2Cl)c(Cl)c1`, the growth inhibition in experiment [1] is -13.2%; in experiment [2] it was -11.2%; in experiment [3], 0.75%; in experiment [4] it was -34.3%; in experiment [5], -6.7%; in experiment [6], -4.35%.

As for `O=C(O)c1c(Cl)n(Cc2cc(Cl)ccc2Cl)c2ccccc12`, the growth inhibition in experiment [1] was 4.5%; in experiment [2], 14.3%; in experiment [3], 19.9%; in experiment [4], 19.9%; in experiment [5] it was 11.3%.

Turning to `CC(C)N(C(C)C)[PH+]1O[PH+](N(C(C)C)C(C)C)O[PH+](N(C(C)C)C(C)C)O[PH+](N(C(C)C)C(C)C)O[PH+](N(C(C)C)C(C)C)O1.[C-]#[O+].[C-]#[O+].[C-]#[O+].[C-]#[O+].[C-]#[O+].[C-]#[O+].[C-]#[O+].[Cr].[Cr]` (centres undefined), the growth inhibition in experiment [1] is 17.7%; in experiment [2] it was -5.45%; in experiment [3], -14.5%; in experiment [4], -0.75%; in experiment [5], 2.8%.

For `CCOP(=O)(CCP(=O)(OCC)OCC)OCC.C[CH2][Sn]([Cl])([Cl])[CH2]C`, the growth inhibition in experiment [1] is 42.9%; in experiment [2], 52.1%; in experiment [3] it was 45.5%; in experiment [4], 46%; in experiment [5], 42.1%.

Turning to `Nc1cc(S(=O)(=O)O)cc2cc(S(=O)(=O)O)c(N=Nc3ccc([As]=O)cc3)c(O)c12` (centres undefined), the growth inhibition in experiment [1] was -11.1%; in experiment [2], 15.3%; in experiment [3] it was -9.3%; in experiment [4], -4.55%; in experiment [5], 6.05%.

For the compound `CN(C)c1ccccc1`, the growth inhibition in experiment [1] was 0.35%; in experiment [2], 42.1%; in experiment [3] it was 5.35%; in experiment [4] it was -7.4%; in experiment [5], 3.1%.

As to `CC(=O)OC1CCC2(C)C(CCC3C2CCC2(C)C(c4ccc(=O)oc4)C(OC(C)=O)CC32O)C1` (centres undefined), the growth inhibition was 45.5% in experiment [1]; 0.05% in experiment [2]; 21.3% in experiment [3]; 4.5% in experiment [4]; -4.45% in experiment [5].

Consider `CC[As](=O)(O)c1ccc(OC)c(I)c1`, for which the growth inhibition in experiment [1] was 1.75%; in experiment [2], -15.3%; in experiment [3] it was 18.3%; in experiment [4], -76.5%; in experiment [5] it was 4.35%.

As to `CC1N=C(c2ccccc2)C2(c3ccccc3)C(C)N12` (centres undefined), the growth inhibition in experiment [1] was -7%; in experiment [2], 6.8%; in experiment [3], -7.7%; in experiment [4] it was -29.2%; in experiment [5] it was -10.3%.

As for `O=C(CCN1CC=C(c2ccccc2)CC1)NCc1ccccc1`, the growth inhibition is 5% in experiment [1] and -6.8% in experiment [2].

As for `Cc1cc(NC(=O)CCc2ccc(N)cc2)ccc1S(=O)(=O)F`, the growth inhibition in experiment [1] is 89.5% (active); in experiment [2] it was 94.9% (active); in experiment [3], 96.5% (active); in experiment [4], 81.8% (active); in experiment [5] it was 95% (active).

In the case of `O=C(O)CCCc1ccc(N(CCCl)OCCCl)cc1`, the growth inhibition is -21.1% in experiment [1]; -3.3% in experiment [2]; 16.7% in experiment [3]; 10.2% in experiment [4]; 13.3% in experiment [5].

Turning to `CN(C)CCCc1c[nH]c2ccccc12`, the growth inhibition was -20.4% in experiment [1]; -6.6% in experiment [2]; -4.85% in experiment [3]; -7.5% in experiment [4]; -52.5% in experiment [5].

For the compound `NC(=O)OC(CCl)CCl`, the growth inhibition in experiment [1] is 35.2%; in experiment [2], -10.1%; in experiment [3], -9%; in experiment [4], -13.3%; in experiment [5], -10%; in experiment [6] it was -4.3%.

Source of the values: PubChem BioAssay (NCI).
